According to PubChem BioAssay (NCI):
About 83,000 compounds went through this panel and 20% of them were active in at least one assay; those are over-represented in the sample as a whole.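 Values shown are percent growth following 48 h exposure of cells in 96-well plates to a single concentration of compound; below 10 was considered active.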 Unmarked numbers belong to inactive results. The source made the active and inactive calls.

How the values were obtained:
Experiment in all cases: NCI-60 one-dose screen, 48 h (100 = growth as untreated, 0 = no growth, -100 = all killed)
Settings in all cases: 10 µM unless noted
NCI-H23 lung = system: NCI-H23 lung
NCI-H226 lung = system: NCI-H226 lung
NCI-H322M lung = system: NCI-H322M lung
HOP-62 NSCLC = system: HOP-62 NSCLC
NCI-H460 lung = system: NCI-H460 lung
HOP-92 NSCLC = system: HOP-92 NSCLC
NCI-H522 lung = system: NCI-H522 lung
A549/ATCC NSCLC = system: A549/ATCC NSCLC
786-0 renal = system: 786-0 renal
COLO 205 colon = system: COLO 205 colon

Row | SMILES | growth (NCI-H23 lung) | growth (NCI-H226 lung) | growth (NCI-H322M lung) | growth (HOP-62 NSCLC) | growth (NCI-H460 lung) | growth (HOP-92 NSCLC) | growth (NCI-H522 lung) | growth (A549/ATCC NSCLC) | growth (786-0 renal) | growth (COLO 205 colon)
1 | C/C(=C(/c1ccc(Cl)cc1)c1ccc(OCCN2CCCCC2)cc1)c1ccccc1 | 76.3% | 98.7% | 91.4% | 68.8% | 74.4% | 83.6% | 81.4% | 57.2% | 75.6% | 11.8%
2 | COc1cc2ncnc(Oc3cccc(NC(=O)Nc4cc(C(C)(C)C(F)(F)F)on4)c3)c2cc1OC | 19.4% | 23.9% | 1.62% (active) | 37.1% | 34.3% | -3.15% (active) | 0.301% (active) | 33.4% | 39.5% | 1.14% (active)
3 | COc1cccc2cc(-c3nc(C4CCC(C(=O)O)CC4)n4ncnc(N)c34)[nH]c12 (stereo not given) | 7.94% (active) | 7.69% (active) | 9.76% (active) | -10% (active) | 11.1% | -14.5% (active) | -1.72% (active) | 5.25% (active) | -5.64% (active) | 1.83% (active)
4 | COc1ccc2c(CCCC(c3ccccc3)c3ccccc3)c3[n+](cc2c1OC)CCc1cc2c(cc1-3)OCO2 | -30.1% (active) | 2.75% (active) | 16.2% | -9.19% (active) | -53% (active) | -40.6% (active) | -21% (active) | 10.2% | -18.7% (active) | -67.8% (active)
5 | N#CC[C@H](C1CCCC1)n1cc(-c2ncnc3[nH]ccc23)cn1 | 71.5% | 33.7% | 76.2% | 45.1% | 54.7% | 41.5% | 37.9% | 43.8% | 54.7% | 37%
6 | COc1ccc(OC)c(NC2=C(SCCc3ccccc3)C(=O)c3ccccc3C2=O)c1 | 45.2% | 78.8% | 89.7% | 97.8% | 91.6% | 77.8% | 73% | 87.2% | 100% | 95.6%
7 | Cc1cc2c3c(cccc3c1)C(=O)c1ccccc1-2 | 81% | 96.6% | 82.3% | 99.3% | 102% | 108% | 95% | 104% | 104% | 93.4%
8 | C[C@@H](Oc1cc(-c2cnn(C3CCNCC3)c2)cnc1N)c1c(Cl)ccc(F)c1Cl | -10.4% (active) | -11.6% (active) | 15.2% | -34.8% (active) | -64.4% (active) | -51.9% (active) | -74.8% (active) | -40.9% (active) | -74.7% (active) | -78.5% (active)
9 | C[C@]12O[C@H](C[C@]1(O)CO)n1c3ccccc3c3c4c(c5c6ccccc6n2c5c31)CNC4=O | -58.3% (active) | -68.8% (active) | -32.1% (active) | -63% (active) | -61.3% (active) | -26.3% (active) | -56.2% (active) | -29.9% (active) | -87.5% (active) | -84.9% (active)
10 | COc1cc(NCCN(CC(C)C)CC(C)C)c2ncc(C)cc2c1 | 42% | 90.5% | 82.9% | 51.5% | 60.4% | 132% | 73.2% | 31.7% | 91.3% | 49.6%
11 | COCc1c(-c2ccc(NC(=O)Nc3cc(C(F)(F)F)ccc3F)c(F)c2)c2c(N)ncnn2c1CN1CCOCC1 | -53.4% (active) | -7.25% (active) | -17% (active) | -58.9% (active) | -47.2% (active) | -32.8% (active) | -55.3% (active) | -18.8% (active) | -43.5% (active) | -88.8% (active)
12 | O=C(CNc1nc2ccccc2s1)Nc1ccc(-c2nc3ccccc3s2)cc1 | 88.9% | 92.4% | 92.3% | 104% | 99.8% | 99.8% | 91.2% | 100% | 102% | 112%
13 | CC1CCC(n2cnc3c(Cl)ncnc32)O1 (stereo not given) | 89.5% | 95.9% | 86.3% | 91.2% | 101% | 75.5% | 82.9% | 106% | 98.1% | 104%
14 | COc1cc(N2CCC(N3CCN(C)CC3)CC2)ccc1Nc1ncnc(Nc2ccccc2S(=O)(=O)C(C)C)n1 | 102% | 109% | 109% | 86.7% | 102% | 105% | 80.5% | 104% | 99.7% | 99%
15 | CN(C)C/C=C/C(=O)Nc1cc2c(Nc3ccc(F)c(Cl)c3)ncnc2cc1O[C@H]1CCOC1 | -11.7% (active) | -7.37% (active) | -16.4% (active) | -10.8% (active) | 4.3% (active) | -11.5% (active) | -55.6% (active) | 3.14% (active) | 8.66% (active) | -65.1% (active)
16 | O=C1CC(c2ccc(Cl)cc2)c2ncn(-c3cccc(Cl)c3)c2N1 (stereo not given) | 72% | 71% | 91.6% | 51.2% | 34% | 60.8% | 27.6% | 45.2% | 55% | 97.7%
17 | COc1cc2ncnc(Nc3ccc(F)c(Cl)c3)c2cc1NC(=O)/C=C/CN1CCCCC1 | -54.1% (active) | -83.4% (active) | -1.5% (active) | -51.9% (active) | -69.9% (active) | -83.6% (active) | -56.9% (active) | -76.9% (active) | -81.7% (active) | -76.6% (active)
18 | COc1cc(OC)c(/C=C/S(=O)(=O)Cc2ccc(OC)c(NCC(=O)O)c2)c(OC)c1 | 31.9% | 61.1% | 47.1% | 12.6% | 1.56% (active) | 43.9% | -18% (active) | 9.08% (active) | 21.9% | -62.1% (active)
19 | O=C(NOCCO)c1cc(CN2OCCCC2=O)c(F)c(F)c1Nc1ccc(I)cc1F | 22.7% | 50.9% | 15.4% | 36.8% | 59.4% | -20% (active) | 45.8% | 28.9% | 64.6% | 5.72% (active)
20 | COc1cc2ncnc3c2cc1OCCCCCN(C)Cc1ccc(Br)cc1N3 | 70.2% | 88.3% | 0.138% (active) | 74.5% | 36.7% | 64.6% | -9.44% (active) | 35.1% | 68.7% | 51.3%
21 | CCCCCCCC12Cc3ccccc3C1=Nc1c(c3ccccc3n1C)C2=O (stereo not given) | 84.8% | 77.8% | 88.4% | 84% | 92.7% | 93.4% | 48.1% | 75.5% | 105% | 112%
22 | O=C(COc1cccc(/C=C2\Cc3ccc(Cl)cc3C2=O)c1)Nc1nccs1 | 78.5% | 86.1% | 96.9% | 96.5% | 89.2% | 77.2% | 2.66% (active) | 88.7% | 98.5% | 113%
23 | N#CCNC(=O)c1ccc(-c2ccnc(Nc3ccc(N4CCOCC4)cc3)n2)cc1 | 29.6% | -3.52% (active) | 39.2% | 4.27% (active) | 6.81% (active) | 46.9% | 4.57% (active) | 13.4% | 4.83% (active) | 2.5% (active)
24 | [2H]C1([2H])[C@H](C)O[C@H](C)C([2H])([2H])N1c1ccc(NC(=O)c2cccc(-c3ccc(OC(F)(F)F)cc3)c2C)cn1 | 58.5% | 58.7% | 83.4% | 77.7% | 85.1% | 8.86% (active) | 44.7% | 68.9% | 74.1% | 81.6%
25 | CN1CCN(c2nc(NCCNc3ccnc4cc(Cl)ccc34)c3ccccc3n2)CC1 | 44.9% | 62% | 21.3% | 13.7% | 11.6% | 53% | -20.2% (active) | 1.62% (active) | -33.3% (active) | -62.6% (active)
